# Assay outcomes as filed in PubChem BioAssay.
# 14-3-3 Bad inh – disrupts binding of bovine 14-3-3 zeta to phospho-Bad peptide; P63103; TR-FRET 14-3-3zeta/Dy647-pBad peptide displacement, 1 h; inhibition, % at 21.7 µM; hit rate 0.71% among 220,000; AID 781;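 active = inhibition above about 70%, limit read from the data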;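 note: 0% = full 14-3-3 plus peptide FRET controls and 100% = background without 14-3-3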
# Target sequence (P63103 whole entry, looked up): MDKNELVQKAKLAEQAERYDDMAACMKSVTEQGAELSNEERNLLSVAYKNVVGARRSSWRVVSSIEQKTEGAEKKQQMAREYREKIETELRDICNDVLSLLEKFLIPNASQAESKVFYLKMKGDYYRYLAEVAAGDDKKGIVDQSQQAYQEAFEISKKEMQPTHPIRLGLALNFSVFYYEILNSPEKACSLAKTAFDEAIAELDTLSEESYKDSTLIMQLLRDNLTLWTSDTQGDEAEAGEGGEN
# Mcl1 Bid PPI – disrupts binding of human Mcl-1 to Bid peptide. inhibition, % at 21.7 µM. hit rate 0.97% among 220,000. TR-FRET Mcl-1/Bid-Dy647 peptide binding, 1536-well. AID 1021;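 active = compounds that cut the binding signal by more than half at the single screening dose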;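 note: His-tagged Mcl-1 with europium anti-His antibody binding Bid BH3 peptide; 0% = Mcl-1 plus peptide wells and 100% = peptide-only wells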
# Target sequence (Q07820 whole entry, looked up): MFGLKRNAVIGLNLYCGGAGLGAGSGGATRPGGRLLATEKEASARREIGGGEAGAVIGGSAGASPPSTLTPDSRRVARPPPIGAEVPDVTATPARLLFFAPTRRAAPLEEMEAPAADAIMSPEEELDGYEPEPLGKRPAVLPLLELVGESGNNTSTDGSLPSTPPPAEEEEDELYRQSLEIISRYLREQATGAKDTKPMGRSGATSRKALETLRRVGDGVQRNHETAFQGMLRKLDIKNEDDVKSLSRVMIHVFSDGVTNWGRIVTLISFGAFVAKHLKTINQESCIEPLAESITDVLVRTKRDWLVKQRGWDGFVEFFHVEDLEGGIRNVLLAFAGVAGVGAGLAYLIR
# eIF4E-4G inh – eIF4E/eIF4G interaction inhibition in translation initiation | TR-FRET eIF4E-eIF4GI(517-606) binding, 2 h | inhibition, % at 21.7 µM | hit rate 0.37% among 220,000 | AID 782;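 active = inhibition above about 30%, limit read from the data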;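 note: 0% = full FRET control wells and 100% = background wells lacking eIF4GI fragment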
# Mcl1 Noxa PPI – disrupts binding of human Mcl-1 to Noxa peptide | Q07820 | AID 1022 | inhibition, % at 21.7 µM | hit rate 1.5% among 220,000 | TR-FRET Mcl-1/Noxa peptide binding, 2 h;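 active = compounds that cut the protein-peptide binding signal by more than 50% relative to plate controls in a single-dose test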;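 note: His-tagged Mcl-1 with rhodamine Noxa BH3 peptide and terbium anti-His antibody; 0% = Mcl-1 plus Noxa peptide wells and 100% = peptide-only wells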
# Hck-Nef inh – inhibitors of human Hck kinase activated by Nef; P08631; Recombinant Hck-YEEI plus Nef, Z-Lyte FRET kinase assay; inhibition, % at 20 µM; hit rate 0.68% among 220,000;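 active = Hck-Nef kinase inhibition above about 50%, limit read from the data; inactive = inhibition below that limit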;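 note: 0% = DMSO with Hck plus Nef and 100% = Hck alone without Nef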
# Mcl-1 Bim block – inhibitors of Bim-Mcl-1 interaction, human | AID 1009 | inhibition, % at 10 µM | Bead-based flow cytometry, Bim peptide-Mcl-1 binding | hit rate 0.1% among 190,000 | Q07820; in the data active = inhibition above about 40%;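 note: 0% = no compound tracer wells and 100% = peptide blocker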
# * hit, by the source's call; · = not tested or not shown; [ ] = dose if it differs, or a comment. Hits are enriched below; roughly 3.5% of the tested compounds scored in any of these assays.
SMILES,14-3-3 Bad inh,Mcl1 Bid PPI,eIF4E-4G inh,Mcl1 Noxa PPI,Hck-Nef inh,Mcl-1 Bim block
CCc1ccc(CN2CCN(S(=O)(=O)Cc3ccccc3)CC2)cc1,79*,34,7,9,1,0
Cn1cnc2cc(NC(=O)c3cccs3)ccc21,-17,-6,1,-7,1,-2
COc1ccc(C(=O)Nc2ccc(S(=O)(=O)Nc3cc(C)nc(C)n3)cc2)c(OC)c1,-4,-15,3,63*,1,-4
O=C1NC(=S)S/C1=C\c1ccc(SCc2ccco2)o1,47,62*,22,98*,85*,-2
COC(=O)c1ccc(COc2ccccc2/C=N/NS(=O)(=O)c2ccc(C)cc2)cc1,-2,-16,-8,2,3,-2
O=C1CCC/C(=N\NC(=O)c2ccc(COc3cccc4cccnc34)cc2)C1,-2,-23,11,25,5,-5
COC(CNC(=O)c1ccc2c3c(onc13)-c1ccccc1C2=O)OC,7,-187,2,70*,15,·
O=C(N/N=C1/C(=O)c2cccc3cccc1c23)c1ccc(Cl)cc1,85*[fluorescence artefact?],88*,6,26,21,-5
CCc1nc2oc3cc(OC)ccc3c(=O)c2c(=O)n1Cc1ccccc1,15,28,5,9,-1,-7
COc1cc(/C=N/NC(=O)c2cncc(Br)c2)ccc1OC(=O)c1ccc2c(c1)OCO2,15,-142,-19,6,1,-1
COc1cc(/C=C2\SC(=O)NC2=O)ccc1Oc1ccc([N+](=O)[O-])cn1,-1,-10,-1,-4,20,·
O=C(C1CC1)N1CCN(C(c2ccccc2)c2ccccc2)CC1,-4,-15,3,5,2,3
O=c1n(S(=O)(=O)c2cccc3cccnc23)c2ccccc2n1S(=O)(=O)c1cccc2cccnc12,8,91*,1,10,0,-6
CCN(CC)S(=O)(=O)c1ccc(N2CCOCC2)c(NC(=O)COc2ccc(C#N)cc2)c1,3,-16,-4,25,-2,·
COC(=O)C1(NC(=O)NC2CCCCC2)CCCCC1,-2,-7,-2,19,12,·
COc1ccc(OC)c(N=c2ssnc2Cl)c1,62,-22,-2,21,-3,10
Cc1ccc(S(=O)(=O)NN2C(=O)/C(=C/c3cccn3C)SC2=S)cc1,6,-20,6,54*,0,6
CCOc1ccc(C(=O)Nc2ccc(NC(=O)c3ccco3)c(Cl)c2)cc1Cl,17,-32,1,-32,1,-17
Cc1ccc(NS(=O)(=O)c2cc([N+](=O)[O-])ccc2N/N=C/c2sc(N3CCOCC3)nc2-c2ccccc2)c(C)c1,-1,-3,-4,14,32,·
O=C1CC(c2ccc(O)c(O)c2)Oc2c1ccc(O)c2O (stereo not drawn),49,-86,6,106*,44,·
CCOC(=O)N1CCN(C(=O)CSc2ccc3nnc(CCNC(=O)c4ccccc4)n3n2)CC1,-1,-3,0,3,6,0
CCn1c(SCC(=O)Nc2ccc(C(C)=O)cc2)nc2nc3c(cc2c1=O)CCCC3,42,-1,51*,13,8,2
CCN(CC)CCNC(=O)C1CCC(=O)N(c2ccc(OC)cc2)C1c1ccc(F)cc1 (stereo not drawn),-5,-9,-5,7,2,0
CC(C)(C)NCCOCCOc1ccccc1-c1ccccc1,39,56*,-1,4,1,-2
Oc1ccc(Br)cc1C=Nc1ccc2c3c(cccc13)CC2,-9,-40,2,12,5,5
SMILES,14-3-3 Bad inh,Mcl1 Bid PPI,eIF4E-4G inh,Mcl1 Noxa PPI,Hck-Nef inh,Mcl-1 Bim block
COc1cccc(N(CC(=O)N2CCN(C)CC2)S(=O)(=O)c2ccccc2)c1,-4,60*,-1,4,1,1
Cc1cccc(Nc2c([N+](=O)[O-])c(=O)oc3ccccc23)c1,-3,-7,-8,9,12,·
CCOC(=O)c1ccc(COC(=O)c2ccc3c(c2)-c2ccccc2C3=O)cc1,3,-14,-10,-6,0,0
CC(C)(C)c1ccc(Oc2ncccc2NC(=O)c2cccs2)cc1,0,1,4,-6,5,·
CCCCn1c(SCC(=O)c2ccc(O)c(O)c2)nc2ccsc2c1=O,-15,-11,6,55*,2,-5
COc1ccc(CCNC2CC(=O)N(C3CCCCC3)C2=O)cc1OC (stereo not drawn),-11,-9,-1,10,3,2
O=C(Cn1c(-c2cscn2)nc2ccccc21)Nc1ccc2ccccc2c1,36,28,2,-38,3,0
O=C(O)CCCC(=O)Nc1ccc(Oc2ncnc3cc(Cl)ccc23)nc1,-12,-12,0,23,6,·
O=C(/C=C/c1ccc(Br)o1)NCc1ccccc1,32,16,6,72*,5,-1
CCOC(=O)c1c(NC(=O)/C=C/C(=O)O)sc(C)c1-c1ccc(C(C)(C)C)cc1,-12,-15,5,15,3,0
O=c1c2ccccc2nc(COc2ccccc2)n1/N=C/c1cn[nH]c1-c1ccccc1,37,56*,-1,-14,4,-5
COc1ccc2c(c1)CCCC21SC(NC(C)=O)=NN1C(C)=O (stereo not drawn),-1,-21,1,9,10,0
Cc1ccc(-c2nc(N3CCOCC3)sc2C(=O)N2CCCCC2)cc1,13,98*,-2,13,3,-3
Cc1cc(O)ccc1N/C=C(\C#N)c1nc2ccccc2o1,-4,93*,-4,28,2,-2
Cc1cc(=O)oc2c(N)c(O)ccc12,1,-19,-1,13,0,0
Cc1ccc2nc(-c3ccc(NC(=O)COC(=O)c4ccc(=O)[nH]c4)cc3)sc2c1,44,50,0,63*,1,0
NS(=O)(=O)c1ccc(O)c(NC(=O)c2ccc([N+](=O)[O-])o2)c1,-2,-10,-4,-3,-103,·
CCn1nc(C)c(/C=N/NC(=O)c2ccc3c(c2)c(C)c(C)n3Cc2ccccc2)c1C,-29,-54,1,23,3,-3
NNC(=O)c1cc(O)c(O)c(O)c1,27,-83,-1,73*,15,8
CCOc1ccc(S(=O)(=O)n2nnc3ccccc32)cc1C(C)C,71*,11,-5,19,3,2
Cc1cc(NC(=O)CSc2nnc(NC(=O)C3CC(=O)N(c4ccccc4C)C3)s2)no1 (stereo not drawn),-24,-34,-2,20,6,-3
CCC(=O)Nc1nnc(SCc2ccc(F)cc2)s1,7,-12,1,32,7,-5
